Experimental data as given in article PMC4336329 (PLoS ONE, 2015).
Screen size: about 310,000 compounds; about 14,000 (4.5%) showed an effect of 50% or more. The effect is printed as a negative number. This excerpt belongs to a sample that is enriched for strong results.

target: human ether-à-go-go-related gene (hERG) potassium channel (human, UniProt Q12809); experiment: primary screen, population patch clamp on CHO cells stably expressing hERG; higher = less effect of the substance
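Also: peak tail current of the secondary pulse compared with the same well before compound.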

human ether-à-go-go-related gene (hERG) potassium channel, sequence (Q12809 whole entry, looked up): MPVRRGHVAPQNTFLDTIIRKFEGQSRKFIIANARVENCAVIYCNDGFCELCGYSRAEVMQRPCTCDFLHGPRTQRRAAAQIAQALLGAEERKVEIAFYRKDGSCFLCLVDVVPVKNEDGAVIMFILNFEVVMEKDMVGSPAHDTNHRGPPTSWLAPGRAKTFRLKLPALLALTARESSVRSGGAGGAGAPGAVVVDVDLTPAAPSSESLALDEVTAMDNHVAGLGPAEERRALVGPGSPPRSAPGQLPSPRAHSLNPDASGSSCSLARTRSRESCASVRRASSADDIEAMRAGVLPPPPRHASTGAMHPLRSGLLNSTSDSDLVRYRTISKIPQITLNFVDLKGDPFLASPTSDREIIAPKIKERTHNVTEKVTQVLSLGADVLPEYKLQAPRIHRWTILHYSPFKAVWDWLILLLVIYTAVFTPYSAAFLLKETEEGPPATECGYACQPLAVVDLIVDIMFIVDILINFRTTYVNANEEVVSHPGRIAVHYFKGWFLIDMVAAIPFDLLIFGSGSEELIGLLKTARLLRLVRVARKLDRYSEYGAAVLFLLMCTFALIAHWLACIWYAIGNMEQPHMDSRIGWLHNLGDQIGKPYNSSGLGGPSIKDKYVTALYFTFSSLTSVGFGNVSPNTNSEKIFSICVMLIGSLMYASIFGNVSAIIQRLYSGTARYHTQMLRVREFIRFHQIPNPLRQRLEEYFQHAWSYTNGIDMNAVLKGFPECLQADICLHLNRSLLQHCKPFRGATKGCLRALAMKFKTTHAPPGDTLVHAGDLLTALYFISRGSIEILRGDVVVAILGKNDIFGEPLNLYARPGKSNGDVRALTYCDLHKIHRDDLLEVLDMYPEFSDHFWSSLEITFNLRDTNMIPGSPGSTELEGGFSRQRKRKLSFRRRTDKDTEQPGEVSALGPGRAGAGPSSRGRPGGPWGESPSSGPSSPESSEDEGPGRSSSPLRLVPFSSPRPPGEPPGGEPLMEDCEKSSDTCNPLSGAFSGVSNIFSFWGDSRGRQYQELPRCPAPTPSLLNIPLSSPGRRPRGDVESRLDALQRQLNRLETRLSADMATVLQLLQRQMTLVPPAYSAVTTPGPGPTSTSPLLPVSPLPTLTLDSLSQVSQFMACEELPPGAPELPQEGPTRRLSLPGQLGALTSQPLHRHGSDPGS

| Compound | hERG current change (%, negative = inhibition) at 10uM |
| --- | --- |
| CCOC(=O)N1CCN(Cc2nc3cc(NC(=O)CC)ccc3n2CC)CC1 | 9.4% |
| CN(C)CCOC(=O)c1cn(Cc2ccccc2)c2ccccc12.Cl | -59.1% |
| O=C(CN1CCC(c2nc3ccccc3s2)CC1)NCc1ccccc1 | -67.5% |
| CCn1cc(C2=NOC(C(=O)Nc3ccccc3C(=O)OC)C2)c(C)n1 (centres unmarked) | -3.86% |
| O=C1CCC(=O)N1CCC(c1ccc(F)cc1)c1ccco1 (centres unmarked) | 4.27% |
| Cc1onc(-c2ccccc2)c1C(=O)N1CCN(S(=O)(=O)c2ccccc2Br)CC1 | -1.99% |
| Cc1sc2nc(CN3CCCCC3)nc(Cl)c2c1C | -24.5% |
| CCN1CCCC1CN(Cc1cc2ccc(C)cc2[nH]c1=O)C(=S)Nc1cccc(OC)c1 (centres unmarked) | -70.7% |
| CCOC(=O)c1c(NC(=S)Nc2ccccc2)sc2c1CCN(C)C2 | -74.2% |
| CCOc1ccc(CC(=O)OCc2cc(=O)n3cc(Br)ccc3n2)cc1 | -6.01% |
| CC1=CC(C)C2COC(c3ccc[n+](C)c3)C1C2C.[I-] (centres unmarked) | 14.3% |
| O=C1COc2ccc(C(=O)COC(=O)CNC(=O)C3CCCCC3)cc2N1 | -7.17% |
| CC(C)(O)C#Cc1ccc(C(=O)Nc2ccc3c(c2)OCO3)s1 | 22.7% |
| CCn1c(SCC(=O)NC2CCCCC2)nnc1-c1cc2cccc(OC)c2o1 | -26% |
| COc1ccc(NC(=O)N2CCN(c3ccc([N+](=O)[O-])cc3)CC2)cc1 | -36.9% |
| CN1CCN(C(=O)/C(=C\c2cccc([N+](=O)[O-])c2)NC(=O)c2cccs2)CC1 | -25.4% |
| Cc1ccc(S(=O)(=O)NNC(=O)C(=O)NNS(=O)(=O)c2ccc(C)cc2)cc1 | -1.99% |
| O=C(Nn1cnc2ccccc2c1=O)c1ccccc1 | 12.7% |
| Cc1cc(Nc2ccc(O)cc2)n2c(nc3ccccc32)c1C#N | 16.6% |
| CCOC(=O)C1(CCCc2ccccc2)CCN(C(=O)Cc2nonc2C)CC1 | -51.3% |

| Compound | hERG current change (%, negative = inhibition) at 10uM |
| --- | --- |
| O=C1N=C(N2C=CC(=C3C=CNC=C3)C=C2)/C(=C/N=NC(=O)c2ccccc2)S1 | 30.3% |
| Cc1cc(Cl)ccc1OCCCC(=O)NN | 13.8% |
| Cl.O=C(c1ccc(Cl)c(S(=O)(=O)N2CCCC2)c1)N1CCN(c2ccc(F)cc2)CC1 | -58.5% |
| Cc1ccc(C)c(S(=O)(=O)N2CCN(C(=O)c3ccc(N4CCCC4)c([N+](=O)[O-])c3)CC2)c1 | -9.46% |
| Cl.OCCNCc1cc(Br)ccc1OCc1ccccc1 | -55.7% |
| CC(C)C(NC(=O)OCc1ccccc1)C(=O)OCC(=O)N1CCCCC1 (centres unmarked) | -7.36% |
| Cc1onc(-c2ccccc2)c1C(=O)Nc1sc2c(c1C(N)=O)CCC2 | 6.44% |
| Cc1ccc(NC(/C=C/N(C)C)=C/C(=O)C(F)(F)F)c(C)c1 | -56.7% |
| COc1ccc(-c2nc3ccccc3c(=O)n2CCCN2CCOCC2)cc1 | 6.17% |
| CCOC(=O)COc1ccc(S(=O)(=O)N2CCN(c3ccccc3)CC2)cc1 | -39% |
| COc1ccc(-n2nc3c(c2NC(=O)CCCCl)CSC3)cc1 | -1.78% |
| CCCCCCc1ccc(N2C[C@H](CCCCC)[C@@H](CC(=O)NCc3ccc(OC)cc3)C2=O)cc1 | -16.6% |
| COc1ccc(C2=CC(=O)C[C@H](c3ccc(F)cc3)C2)cc1F | -16.5% |
| COc1ccc(OC)c(NC(=O)Cn2cnc3c(cnn3-c3ccccc3)c2=O)c1 | -12.8% |
| CNc1ccc(Br)cc1C(O)c1ccccc1 (centres unmarked) | -3.18% |
| COc1ccc(S(=O)(=O)N(CC(C)C)C2CCS(=O)(=O)C2)cc1OC (centres unmarked) | 4.62% |
| O=C(COc1ccccc1)N1CCN(C(=O)c2cccc(F)c2)CC1 | -7.92% |
| O=C(NCCCn1ccnc1)c1cc([N+](=O)[O-])cc([N+](=O)[O-])c1 | -4.05% |
| O=C(Nc1nc2n(n1)C(c1ccc(F)cc1)CC(c1ccccc1)N2)c1ccco1 (centres unmarked) | -57.4% |
| CC1C/C(=N\NC(=S)NC(C)C)CC(C)(C)C1 (centres unmarked) | 9.06% |

| Compound | hERG current change (%, negative = inhibition) at 10uM |
| --- | --- |
| COC(=O)c1cc(S(=O)(=O)NCC2CCN(Cc3ccc(Cl)cc3)CC2)c[nH]1 | -71.2% |
| O=C1c2ccc3c4c(ccc(c24)C(=O)N1c1ccc(O)cc1)C(=O)N(c1ccc(O)cc1)C3=O | 23.3% |
| c1ccc(-n2cc(CNCCc3cscn3)c(-c3ccc4c(c3)OCO4)n2)cc1 | -65.4% |
| CCCCn1c(=O)[nH]c(=O)c2c1nc(-c1ccc(OCC)cc1)n2CC | 1.27% |
| Cc1cc(C(=O)CCl)c(C)n1Cc1ccco1 | 3.06% |
| O=C(CN1C(=O)NC(Cc2c[nH]c3ccccc23)C1=O)Nc1ccccc1Br (centres unmarked) | -15.4% |
| O=C(CN1CCN(S(=O)(=O)c2ccc(F)cc2)CC1)NC1CCCC1 | -8.45% |
| S=C(Nc1ccccc1)Nc1ccc2cn[nH]c2c1 | -14.5% |
| O=C(O)C(=O)O.O=C(c1ccncc1)N1CCN(C2CCC(c3ccccc3)CC2)CC1 (centres unmarked) | -63.4% |
| O=C(Nc1cc2c(cc1Br)OCCO2)c1cccnc1 | 1.58% |
| Cc1ccc(NC(=O)c2cc(S(=O)(=O)N3CCCCC3)ccc2N2CCOCC2)cc1F | -13.9% |
| COc1cc(CNc2ccc3[nH]c(=O)[nH]c3c2)cc(Cl)c1OCC(=O)NC(C)(C)C | 4.56% |
| CC(C)NC(=O)C(=O)NCCN1CCN(C(=O)c2ccc(C(C)(C)C)cc2)CC1 | -3.01% |
| O=C(/C=C/c1nc2ccccc2s1)N1CCCCCC1 | -0.709% |
| COc1cccc(CN(C)CC2CCCN(CCc3ccccc3C)C2)c1 (centres unmarked) | -109% |
| CN(C)CCCn1c(SCC(=O)N2CC(=O)Nc3ccccc32)nc2ccccc2c1=O | -17.6% |
| COc1ccc(C(=O)c2nccc3ccccc23)cc1 | 0.535% |
| COc1cc(NC(=O)C2CCCCC2)c(OC)cc1NC(=O)CN1CCCCC1 | -12% |
| CCn1c(=O)cc(SCC(=O)Nc2ccc(OC)c(OC)c2)c2ccccc21 | -4.7% |
